# Assay outcomes deposited in PubChem by National Center for Advancing Translational Sciences (NCATS).
# DT40 TDP1 no CPT: qHTS for Inhibitors of human tyrosyl-DNA phosphodiesterase 1 (TDP1): qHTS in cells in absence of CPT; DT40 Tdp1-/- hTDP1 cells, no CPT, ATP luminescence, 48 h; Potency, µM (highest dose often 46.2 µM), inactives show top-dose activity change, negative = growth inhibition, actives largely listed as inhibitors; 15% of 420,000 active; note: potency is the fitted concentration of half-maximal effect; % is set by controls: 0 for no effect and ±100 for the full control effect; nearly all actives have a fitted effect of over 55% in size
#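 Stably hTDP1-transfected Tdp1-null chicken DT40 cells were treated with library compounds minus camptothecin and grown for at least 48 hr at 37 °C, after which cellular ATP was quantified by luminescence.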
# IL-1B inflam inh: inhibitors of inflammasome signaling (IL-1 beta secretion); 4.7% of 360,000 active; activity change, % at 57.5 µM; AID 743279; THP-1 LPS/ATP IL-1B secretion, AlphaLISA, 16 h; hits give low values; in the data active = activity change below about -50%; inconclusive = mostly about -30% to -49%; note: % is set by controls: 0 for no effect and ±100 for the full control effect
#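 Secreted IL-1B measured by AlphaLISA bead assay after 16 h compound exposure of THP-1 cells; compounds (final up to 57.5 uM) added 1 h before LPS (250 ng/mL) and ATP (1.25 mM) stimulation; lower signal means less secretion.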
# TDP1 cell CPT: DT40-hTDP1 cell growth loss with CPT; chicken DT40 Tdp1-/-;hTDP1 cells + 20 nM CPT, ATP luminescence, 48 h; Potency, µM (titrated, usually from 46.2 µM), for the others: at the top dose activity change, negative = growth inhibition, hits mostly inhibitors; 12% of 420,000 active; AID 686979; note: potency is the fitted concentration of half-maximal effect; % is set by controls: 0 for no effect and ±100 for the full control effect; nearly all actives have a fitted effect of over 55% in size
#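 Cell growth measured by CellTiter-Glo luminescence after a minimum 48 h, 37 C compound exposure with 20 nM CPT in Tdp1-knockout DT40 cells stably expressing hTDP1, seeded 400/well; qHTS titration format.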
# DRD3 antagonist: D3 dopamine receptor (human) antagonism; P35462; D3R cells, DiscoveRx beta-arrestin luminescence, antagonist mode; hits give low values; max response, negative = inhibition, %; 2.5% of 360,000 active; in the data active = max response below about -50%; inconclusive = no clear call, values can overlap the other calls; note: % is set by controls: 0 for no effect and ±100 for the full control effect
# Target sequence (P35462 whole entry, looked up): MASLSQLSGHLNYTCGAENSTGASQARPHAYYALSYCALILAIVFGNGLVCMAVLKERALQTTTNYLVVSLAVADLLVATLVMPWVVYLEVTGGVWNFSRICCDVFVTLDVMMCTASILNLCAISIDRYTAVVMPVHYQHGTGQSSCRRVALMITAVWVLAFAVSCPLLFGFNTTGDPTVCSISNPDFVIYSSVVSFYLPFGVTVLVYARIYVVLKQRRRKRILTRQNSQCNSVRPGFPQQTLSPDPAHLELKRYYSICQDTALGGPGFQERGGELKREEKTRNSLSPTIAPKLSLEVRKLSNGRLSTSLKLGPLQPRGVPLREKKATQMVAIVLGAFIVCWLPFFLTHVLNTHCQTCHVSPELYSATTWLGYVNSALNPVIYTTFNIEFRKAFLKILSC
#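 Cells expressing the human receptor were seeded at 1500 cells/well, incubated overnight at 37 degrees C in 5% CO2, then exposed to library compounds with dopamine controls for 90 minutes at 37 degrees C before luminescent detection.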
# ClpP mod: qHTS Assay for Activators of ClpP | ATP-dependent Clp protease proteolytic subunit (Bacillus subtilis (strain 168)), P80244 | purified B. subtilis ClpP, FRET peptide cleavage, 20 min | Potency, µM (titrated, usually from 57.5 µM), for inactives: at the top dose activity change, negative = active | 1.9% of 340,000 active; active = well fitted falling curve with a large enough effect; inconclusive = small, poorly fitted or top-dose-only effect; inactive = no such curve, though single readings can be large or run the other way; note: potency is the fitted concentration of half-maximal effect; the source files actives as falling curves though it sought activators and does not explain the sign; nearly all actives have a fitted effect of over 65% in size
# Target sequence (P80244 whole entry, looked up): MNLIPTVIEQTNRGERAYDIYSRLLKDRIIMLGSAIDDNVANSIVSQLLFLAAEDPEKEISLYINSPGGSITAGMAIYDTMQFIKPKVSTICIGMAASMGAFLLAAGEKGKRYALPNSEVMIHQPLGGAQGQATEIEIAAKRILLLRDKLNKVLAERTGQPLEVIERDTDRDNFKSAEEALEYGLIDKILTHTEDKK
#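 Purified B. subtilis ClpP, 10 microg/mL final in Tris/HCl pH8 with KCl, BSA, glycerol and Tween-20, cleaved an Abz/nitrotyrosine-quenched decapeptide. Fluorescence (ex 320, em 430) was read at 0 and 20 min at room temperature. Delta was normalized to 5.8 microM ADEP and DMSO/no-enzyme controls.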
# D3 ag: activates the human D3 dopamine receptor; P35462; D3R DiscoveRx beta-arrestin cells, luminescence, 90 min; max activation, %; 0.58% of 410,000 active; AID 652048; in the data active = max activation above about 30%; note: 0% is about no effect
#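 Agonist mode: compounds and dopamine controls were applied to plated cells for 90 min at 37 degrees C after an overnight attachment at 1500 cells/well. Luminescent read-out followed 30 - 60 minutes at room temperature with DiscoveRx detection reagent.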
# Starred values were filed as active, the others as inactive; ? = inconclusive; . = no result given. Most compounds without a hit are left out; they make up all but 21% or so of the library. Unless noted, calls come from the whole dose curve; as a rule, active = well fitted inhibition curve with a large enough effect; inconclusive = small, poorly fitted or top-dose-only effect; inactive = flat fitted curve, though single readings scatter.
SMILES,DT40 TDP1 no CPT,IL-1B inflam inh,TDP1 cell CPT,DRD3 antagonist,ClpP mod,D3 ag
Oc1cccc(Nc2nc(-c3ccccc3)nc3ccccc23)c1,?,-91*,?,-1,-5%,-4
Nc1ccccc1N=Nc1ccccc1N,-28%,-6,?,?,-29%,-27
[S-]C(=Nc1ccc(Cl)cc1)N[n+]1ccccc1,?,-23,?,13,28µM*,4
O=[N+]([O-])c1ccc(O)c(/C=N/Nc2ccccc2Cl)c1,?,-53*,?,-8,.,-8
c1ccc(C[C@H]2CN=C(Nc3ccccc3)N2CCCC2CCCCC2)cc1,16µM*,-17,?,-13,0%,-29
Cc1noc(C)c1CSCC(=O)Nc1cc(C(F)(F)F)ccc1N1CCOCC1,-27%,?,-19%,0,?,-6
Cc1occc1-c1nnc(SCCCC(=O)c2ccc(F)cc2)n1C,16µM*,-30,18µM*,-12,-1%,-1
CC(C)(C)N1CC(OC(N)=O)C1,2%,1,10%,10,1%,-2
CCC(=O)Nc1ccc(C)cc1-c1nc2ccccc2n(CC(=O)c2ccc(C)cc2)c1=O,-19%,.,?,.,-1%,-12
COC(C[C@H]1O[C@@H]1C(=O)COCc1ccccc1)OC,4.6µM*,25,4.1µM*,-5,1%,32*
Clc1ccc(-c2c[n+](Cc3ccc(Br)cc3)c3n2CCCCC3)cc1,2.6µM*,-62*,2.6µM*,7,.,-5
CC(C)c1[nH]c(=O)c(C#N)c2c1COC(C)(C)C2,-7%,-3,-18%,18,32µM*,8
O=C(C1COc2ccccc2O1)N1CCN(Cc2ccc(Br)cc2F)CC1 (stereo not drawn),?,-63*,?,-1,.,-1
Cc1ccc(C2=NN(C(=O)CCl)C(c3cccs3)C2)o1 (stereo not drawn),2.6µM*,-102*,2.1µM*,-18,-1%,8
CCOCCC(=O)Nc1ccc2c(c1)c(=O)n(C)n2-c1ccccc1F,-21%,-1,-27%,-5,5%,2
CCc1cccc(C)c1Nc1c(-c2ccc(F)cc2)nc2sccn12,?,.,?,.,2%,9
O=C(Cc1ccc(Cl)cc1Cl)Nc1ccncc1,?,-3,12µM*,-7,-1%,-4
C=CC[C@@H](CC(=O)N(CCO)Cc1ccccc1)C(=O)N[C@H](COC(=O)[C@@H](CC=C)CC(=O)OC(C)(C)C)C(C)(C)C,?,-58*,?,-9,0%,-31
Cc1cccc(C)c1NC(=O)c1ccc(-c2cc(F)ccc2F)o1,16µM*,-4,18µM*,-57*,-9%,-21
CCOc1ccc(-c2cc(-c3nc(-c4ccc(OC)c(OC)c4)no3)[nH]n2)cc1,6.5µM*,.,16µM*,.,-12%,12
Cc1[nH]c2ccccc2c1C(=O)CSc1nnc(C2CC2)o1,?,-20,0%,11,1%,1
CCn1cc(S(=O)(=O)c2ccc(OC)cc2)c(=O)c2cc(F)c(N3CCN(C)CC3)cc21,11%,5,3%,-14,4%,-2
O=C1OCCN1c1c(-c2ccccc2)c(N2CCOCC2)nc2ccccc12,15µM*,16,12µM*,35,-25%,1
Cc1nc([N+](=O)[O-])cn1CC(=O)c1ccc(Cl)cc1,23%,19,-18%,-14,0%,1
CCn1cc(CNCc2ccc(OCC(O)CN(C)Cc3ccccc3)cc2)cn1 (stereo not drawn),?,0,?,-6,.,-13
SMILES,DT40 TDP1 no CPT,IL-1B inflam inh,TDP1 cell CPT,DRD3 antagonist,ClpP mod,D3 ag
NC(=O)c1cccnc1Oc1ccc(Cl)cc1,-22%,-2,8%,0,.,-8
COc1ccc(C2Nc3ccccc3C(=O)N2Cc2ccccc2)cc1CSc1ccccn1 (stereo not drawn),18µM*,.,23µM*,9,14µM*,1
CCCCN(CC)CCNC(=O)c1cc2c(-c3ccc(Cl)cc3)nn(C)c2s1,?,-97*,?,-62*,4%,-13
COc1ccc(C(C)(O)c2nc(-c3cccc(C(=O)O)c3)cs2)cc1 (stereo not drawn),4%,12,14%,8,2%,7
CCc1cccc(C)c1NC(=O)CN1C(=O)C2(SCC(=O)N2c2cc(C)cc(C)c2)c2ccccc21 (stereo not drawn),16µM*,.,18µM*,.,1%,0
CC1CCC(NC(=O)CN2CCC(n3nnc4cc(F)ccc43)CC2)CC1 (stereo not drawn),?,-15,?,-67*,-5%,0
COc1ccc(Nc2ccc3cc(S(=O)(=O)N4CCCC4)ccc3n2)cc1OC,21µM*,.,18µM*,.,-2%,3
O=C(CCc1ccccc1)Nc1ccc2c(c1)C(=O)OC2,-18%,6,9%,15,1%,8
CCOc1ccc(N2CC(c3nc4ccccc4n3Cc3cccc(C)c3)CC2=O)cc1 (stereo not drawn),?,.,?,.,-3%,5
CCOC(=O)c1c(C)cc(=O)oc1C,-7%,4,1%,-26,0%,-2
CCc1ccc(C2NC(=O)c3ccccc3O2)cc1 (stereo not drawn),-14%,-10,12%,-14,0%,5
CNC(=S)N(Cc1ccc(OC)cc1)C1CC(=O)N(c2ccc(Cl)cc2)C1=O (stereo not drawn),18µM*,-22,16µM*,13,1%,0
CCOC(=O)c1[nH]nc(-c2c(O)cc(C)cc2O)c1-c1csc(C)n1,20%,10,-6%,-5,1%,4
COc1ccc(Nc2c3c(c(C#N)c4nc5ccccc5n24)CCC3)cc1,-12%,26,-13%,0,-1%,0
COc1ccc(-c2nc(SCC(=O)Nc3ccccc3)c(-c3ccc(F)cc3)[nH]2)cc1OC,?,.,?,.,-11%,-23
CCN(CC)C(=O)n1c(Cc2ccccc2)nc2ccccc21,-26%,-7,0%,-1,-3%,10
COc1cc(/C=N/NC(=O)CC#N)ccc1Oc1nc(Cl)ncc1F,?,?,-16%,-26,1%,-10
